Results on 39 compounds are retold here after PubChem BioAssay (Tox21).

Where “and” joins values, the source holds several entries; their conditions need not be identical. Equal values may be shown once. Results filed as inconclusive are left out. A call without a number means that no potency is given here. Calls of active or inactive are those of the source. The call rests on the fitted dose curve; in most records, active means well fitted curve in the direction sought with a large enough effect in the repeat runs; inconclusive means weak or mixed curves; inactive means no such curve, though single readings can be large; an effect the other way counts as inactive or inconclusive.
Potency means the concentration at half of the fitted maximal effect.

The first test in a line: Human pregnane X receptor (PXR) small molecule agonists, qHTS cell viability counter screen (AID 1346977). Further: nearly all actives have a fitted effect of over 50% in size. The settings on record: PXR-Luc HepG2 viability, CellTiter-Fluor, 24 h; series mostly up to 92.4 µM. In outline: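 Measures live-cell protease fluorescence (CellTiter-Fluor) in PXR-Luc HepG2 cells treated 24hr with compounds at 37C. Cells had 5hr to attach before pin transfer of DMSO solutions.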
`CCOCCOCCO`: the Potency entry was “inactive”.

As for `CC1=CCC(C(C)(C)O)CC1` (stereo not drawn), the Potency result is “inactive”.

Consider `CC(=O)Oc1ccccc1C(=O)Nc1ncc([N+](=O)[O-])s1`, for which the Potency is 12.4 µM (active) and 16.8 µM (active).

For the compound `CC(=O)c1ccccn1`, the Potency entry was “inactive”.

Turning to `Cc1cccc(N(C)C(=S)Oc2ccc3ccccc3c2)c1`, the Potency entry is “inactive”.

As to `NC=O`, the Potency entry is “inactive”.

For `COc1ccc(OC)c(C(O)CNC(=O)CN)c1` (stereo not drawn), the Potency result was “inactive”.

As to `O=CCCCC=O`, the Potency entry is “inactive”.

On to `COc1ccc(C(=O)CC(=O)c2ccc(C(C)(C)C)cc2)cc1`, for which the Potency result is “inactive”.

Regarding `Cc1[nH]c(=O)c(C#N)cc1-c1ccncc1`, the Potency entry is “inactive”.

For the compound `CNCCCC12CCC(c3ccccc31)c1ccccc12`, the Potency is 27.3 µM (active).

`C#C[C@]1(O)CC[C@H]2[C@@H]3CCC4=Cc5oncc5C[C@]4(C)[C@H]3CC[C@@]21C`: the Potency result was “inactive”.

Turning to `Nc1ncnc2nc[nH]c12`, the Potency result was “inactive”.

Consider `O=C(COc1ccc(Cl)cc1)N1CCN(Cc2ccc3c(c2)OCO3)CC1`, for which the Potency result was “inactive”.

With `Cc1c(C(N)=O)cc([N+](=O)[O-])cc1[N+](=O)[O-]`, the Potency result was “inactive”.

With `O=Cc1ccccc1O`, the Potency entry was “inactive”.

For the compound `C[Si](C)(C)O[Si](C)(C)C`, the Potency entry was “inactive”.

As for `O=C(O)c1ccccc1Nc1cccc(C(F)(F)F)c1`, the Potency result is “inactive”.

Consider `CN(C)CCN(Cc1cccs1)c1ccccn1`, for which the Potency entry is “inactive”.

For the compound `O=C(/C=C/c1ccccc1)OCc1ccccc1`, the Potency entry is “inactive”.

In the case of `CCCC(=O)O`, the Potency entry was “inactive”.

Take `C[C@]12CC[C@H]3[C@@H](CCC4=CC(=O)CC[C@@]43C)[C@@H]1CC[C@@H]2C(=O)CO`: the Potency result was “inactive”.

As to `OC[C@H]1O[C@@H]2O[C@H]3[C@H](O)[C@@H](O)[C@@H](O[C@H]4[C@H](O)[C@@H](O)[C@@H](O[C@H]5[C@H](O)[C@@H](O)[C@@H](O[C@H]6[C@H](O)[C@@H](O)[C@@H](O[C@H]7[C@H](O)[C@@H](O)[C@@H](O[C@H]8[C@H](O)[C@@H](O)[C@@H](O[C@H]1[C@H](O)[C@H]2O)O[C@@H]8CO)O[C@@H]7CO)O[C@@H]6CO)O[C@@H]5CO)O[C@@H]4CO)O[C@@H]3CO`, the Potency result was “inactive”.

With `CCCCC(CC)COCC1CO1` (stereo not drawn), the Potency entry was “inactive”.

For `Nc1ncn([C@@H]2O[C@H](CO)[C@@H](O)[C@H]2O)c(=O)n1`, the Potency was 3.06 µM (active) and 3.76 µM (active).

Consider `CCOC(=O)C(C#N)=C(c1ccccc1)c1ccccc1`, for which the Potency result was “inactive”.

As for `C[C@]12CCC(=O)C=C1CC[C@@H]1[C@@H]2C(=O)C[C@@]2(C)[C@H]1CC[C@]2(O)C(=O)CO`, the Potency result was “inactive”.

Consider `Nc1ccc(Nc2ccccc2)cc1`, for which the Potency is 30.3 µM (active) and 39.8 µM (active) and 30.6 µM (active).

Turning to `CCCCC(CC)COC(=O)c1ccc(N(C)C)cc1` (stereo not drawn), the Potency result was “inactive”.

For `COc1cccc2c1C(=O)c1c(O)c3c(c(O)c1C2=O)C[C@@](O)(C(=O)CO)C[C@@H]3O[C@H]1C[C@H](N)[C@H](O)[C@H](C)O1`, the Potency is 1.72 µM (active) and 6.68 µM (active).

As to `C=C(C)C1CC=C(C)CC1` (stereo not drawn), the Potency result is “inactive”.

As to `Nc1ccc(S(=O)(=O)Nc2cnc3ccccc3n2)cc1`, the Potency entry is “inactive”.

Consider `CCCc1c(OCCCCc2nn[nH]n2)ccc(C(C)=O)c1O`, for which the Potency result is “inactive”.

Regarding `O=S(=O)(O)c1ccc(O)cc1`, the Potency entry was “inactive”.

For the compound `O=C1c2cccc(O)c2C(=O)c2c(O)cccc21`, the Potency result was “inactive”.

As to `S=C(NC1CCCCC1)NC1CCCCC1`, the Potency entry is “inactive”.

With `CCCCOCCOCCO`, the Potency entry is “inactive”.

As to `C#C[C@]1(O)CC[C@H]2[C@@H]3CCc4cc(OC)ccc4[C@H]3CC[C@@]21C`, the Potency entry was “inactive”.

Regarding `CC(C)(C)NC(=O)[C@H]1CC[C@H]2[C@@H]3CC[C@H]4NC(=O)C=C[C@]4(C)[C@H]3CC[C@]12C`, the Potency entry is “inactive”.

Another test is described as follows: Caspase-3/7 induction in HepG2 cells by small molecules, qHTS assay (AID 1346978). Further: nearly all actives have a fitted effect of over 15% in size. The following applies: HepG2 caspase-3/7 activation, Caspase-Glo luminescence, 17 h; series mostly up to 92.4 µM. A digest of the protocol: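 Wild-type HepG2 cells (2,000/well) were settled 5 h at 37 C, 5% CO2, then exposed to compounds in DMSO for 17 h. Caspase-3/7 activity was read by luminescence 30 min after adding Caspase-Glo 3/7 reagent at room temperature.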
(In general: qHTS replaces the single test concentration by a dilution series.)
On to `CCOCCOCCO`, for which the Potency result was “inactive”.

With `CC1=CCC(C(C)(C)O)CC1` (stereo not drawn), the Potency entry is “inactive”.

Take `CC(=O)Oc1ccccc1C(=O)Nc1ncc([N+](=O)[O-])s1`: the Potency result was “inactive”.

As for `CC(=O)c1ccccn1`, the Potency result was “inactive”.

Take `Cc1cccc(N(C)C(=S)Oc2ccc3ccccc3c2)c1`: the Potency result is “inactive”.

On to `NC=O`, for which the Potency entry is “inactive”.

Regarding `COc1ccc(OC)c(C(O)CNC(=O)CN)c1` (stereo not drawn), the Potency result was “inactive”.

Regarding `O=CCCCC=O`, the Potency result is “inactive”.

On to `COc1ccc(C(=O)CC(=O)c2ccc(C(C)(C)C)cc2)cc1`, for which the Potency result is “inactive”.

In the case of `Cc1[nH]c(=O)c(C#N)cc1-c1ccncc1`, the Potency result was “inactive”.

For `CNCCCC12CCC(c3ccccc31)c1ccccc12`, the Potency was 27.3 µM (active).

`C#C[C@]1(O)CC[C@H]2[C@@H]3CCC4=Cc5oncc5C[C@]4(C)[C@H]3CC[C@@]21C`: the Potency result was “inactive”.

On to `Nc1ncnc2nc[nH]c12`, for which the Potency result is “inactive”.

Regarding `O=C(COc1ccc(Cl)cc1)N1CCN(Cc2ccc3c(c2)OCO3)CC1`, the Potency entry was “inactive”.

Take `Cc1c(C(N)=O)cc([N+](=O)[O-])cc1[N+](=O)[O-]`: the Potency entry was “inactive”.

For the compound `O=Cc1ccccc1O`, the Potency entry is “inactive”.

Take `C[Si](C)(C)O[Si](C)(C)C`: the Potency result was “inactive”.

With `O=C(O)c1ccccc1Nc1cccc(C(F)(F)F)c1`, the Potency entry is “inactive”.

As to `CN(C)CCN(Cc1cccs1)c1ccccn1`, the Potency entry was “inactive”.

Regarding `O=C(/C=C/c1ccccc1)OCc1ccccc1`, the Potency result was “inactive”.

With `CCCC(=O)O`, the Potency entry is “inactive”.

As for `C[C@]12CC[C@H]3[C@@H](CCC4=CC(=O)CC[C@@]43C)[C@@H]1CC[C@@H]2C(=O)CO`, the Potency result is “inactive”.

Regarding `OC[C@H]1O[C@@H]2O[C@H]3[C@H](O)[C@@H](O)[C@@H](O[C@H]4[C@H](O)[C@@H](O)[C@@H](O[C@H]5[C@H](O)[C@@H](O)[C@@H](O[C@H]6[C@H](O)[C@@H](O)[C@@H](O[C@H]7[C@H](O)[C@@H](O)[C@@H](O[C@H]8[C@H](O)[C@@H](O)[C@@H](O[C@H]1[C@H](O)[C@H]2O)O[C@@H]8CO)O[C@@H]7CO)O[C@@H]6CO)O[C@@H]5CO)O[C@@H]4CO)O[C@@H]3CO`, the Potency entry was “inactive”.

For `CCCCC(CC)COCC1CO1` (stereo not drawn), the Potency result is “inactive”.

With `Nc1ncn([C@@H]2O[C@H](CO)[C@@H](O)[C@H]2O)c(=O)n1`, the Potency entry is “inactive”.

With `CCOC(=O)C(C#N)=C(c1ccccc1)c1ccccc1`, the Potency entry is “inactive”.

For the compound `C[C@]12CCC(=O)C=C1CC[C@@H]1[C@@H]2C(=O)C[C@@]2(C)[C@H]1CC[C@]2(O)C(=O)CO`, the Potency entry is “inactive”.

On to `Nc1ccc(Nc2ccccc2)cc1`, for which the Potency result was “inactive”.

Take `CCCCC(CC)COC(=O)c1ccc(N(C)C)cc1` (stereo not drawn): the Potency result was “inactive”.

As for `COc1cccc2c1C(=O)c1c(O)c3c(c(O)c1C2=O)C[C@@](O)(C(=O)CO)C[C@@H]3O[C@H]1C[C@H](N)[C@H](O)[C@H](C)O1`, the Potency was 5.96 µM (active).

As to `C=C(C)C1CC=C(C)CC1` (stereo not drawn), the Potency result is “inactive”.

For `Nc1ccc(S(=O)(=O)Nc2cnc3ccccc3n2)cc1`, the Potency result is “inactive”.

On to `CCCc1c(OCCCCc2nn[nH]n2)ccc(C(C)=O)c1O`, for which the Potency entry is “inactive”.

`O=S(=O)(O)c1ccc(O)cc1`: the Potency entry was “inactive”.

With `O=C1c2cccc(O)c2C(=O)c2c(O)cccc21`, the Potency entry is “inactive”.

For the compound `S=C(NC1CCCCC1)NC1CCCCC1`, the Potency entry was “inactive”.

As for `CCCCOCCOCCO`, the Potency entry was “inactive”.

With `C#C[C@]1(O)CC[C@H]2[C@@H]3CCc4cc(OC)ccc4[C@H]3CC[C@@]21C`, the Potency result is “inactive”.

As for `CC(C)(C)NC(=O)[C@H]1CC[C@H]2[C@@H]3CC[C@H]4NC(=O)C=C[C@]4(C)[C@H]3CC[C@]12C`, the Potency result is “inactive”.
